BJeLR viability: BJeLR cell viability loss; BJeLR (HRASV12) viability, CellTiter-Glo ATP luminescence, 48 h; inhibition, % (concentration not given with the values); hit rate 0.17% among 300,000; AID 1554; in the data active = inhibition above about 50%
PrPC surface inh: reduces human prion protein on the cell surface; cell surface PrPC, TR-FRET read-out; inhibition, % at 13.8 µM; hit rate 0.43% among 370,000; AID 720596; in the data active = inhibition above about 24%; note: 0% = median of the test wells and 100% = reference compound wells
Sa ugtP lethal: growth inhibition of S. aureus ugtP deletion strain; S. aureus RN4220 ugtP deletion, OD600 growth, 16 h; growth inhibition, % (concentration not given with the values); hit rate 0.54% among 330,000; in the data active = growth inhibition above about 68%;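 note: plate controls were untreated wells for no effect and antibiotic for full effect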
RN4220 kill: S. aureus RN4220 growth inhibition; OD600, 16 h; inhibition, % (no concentration beside the values); hit rate 0.33% among 330,000; AID 1259311; in the data active = inhibition above about 85%;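 note: plate controls were untreated cells for no effect and reference antibiotic for full effect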
PrPC confirm: confirmation of inhibitors of cell surface human prion protein; hit rate 65% among 1,500; inhibition, % at 13.8 µM; cell surface PrPC level, TR-FRET; AID 743200; shares compounds with PrPC surface inh; in the data active = inhibition above about 25%
LD9 tox: kills or reduces viability of LD9 cells in PrPc counter-screen | LD9 cells cytotoxicity, luminescence viability | AID 743201 | shares compounds with PrPC surface inh | hit rate 29% among 1,500 | inhibition, % at 13.8 µM; in the data active = inhibition above about 9.5%
* hit, by the source's call; ! = a repeat was not active. Rows were chosen to be rich in hits. Some 0.95% of all compounds tested hit in one or more screens of this group.

Screening Cc1cc(NC2CCCCC2)nc2ccccc12 returned BJeLR viability 1, PrPC surface inh 26*, Sa ugtP lethal 2, RN4220 kill 7, PrPC confirm 17 and LD9 tox 4.
Screening O=C1NC[C@H](CCCCN2C[C@H](Cc3ccc(O)cc3)N(CC3CCCCC3)C(=O)C2=O)N(CC2CCCCC2)C1=O returned PrPC surface inh 25*, PrPC confirm 24 and LD9 tox -1.
Cc1ccc(S(=O)(=O)Nc2ccccc2-c2ccccc2NS(=O)(=O)c2ccc(C)cc2)cc1 was read as BJeLR viability 4, PrPC surface inh 1, Sa ugtP lethal 9 and RN4220 kill 28.
Screening Nc1ccc2nc(-c3ccc(-c4nc5ccc(N)cc5[nH]4)cc3)[nH]c2c1 returned BJeLR viability 4, PrPC surface inh 26*, PrPC confirm 25* and LD9 tox 1.
`CCCCCCn1c(=O)c(C(=O)Nc2ncccc2O)c(O)c2ccccc21` gave BJeLR viability -20, PrPC surface inh -2, Sa ugtP lethal -2 and RN4220 kill 9.
`O=C(CSc1ccc(F)cc1)N1CCC(c2nc3ccccc3s2)CC1` gave BJeLR viability 7, PrPC surface inh -3, Sa ugtP lethal 12 and RN4220 kill -2.
For Nc1c(C(=O)NC2CCCC2)c2nc3ccccc3nc2n1N=Cc1ccco1 the results were Sa ugtP lethal 0 and RN4220 kill 7.
`Oc1cccc2ccc(/C=C/c3c(F)cccc3Cl)nc12` gave BJeLR viability 0, PrPC surface inh -20, Sa ugtP lethal 8 and RN4220 kill -8.
`CCN1CCN(C(=O)c2cc(-c3ccc(Cl)s3)nc3ccccc23)CC1` gave BJeLR viability -3, PrPC surface inh 6, Sa ugtP lethal 1 and RN4220 kill -1.
Screening CC(C)(C)OC(=O)NCCCCCc1cn([C@@H](CO)C(=O)NCCCCCCCCCCC(=O)N2CCN(C(=O)OC(C)(C)C)CC2)nn1 returned PrPC surface inh 53*, PrPC confirm 34* and LD9 tox 36*.
C=C1[C@@H]2CC[C@H]3[C@]4(C)[C@@H](O)CC[C@@](C)(C(=O)OC)[C@H]4C[C@H](O)[C@]3(C2)[C@H]1O was read as PrPC surface inh -2.
CCc1ccccc1Nc1nn2c(=O)c3ccc(C(=O)NCc4ccccn4)cc3nc2s1 was read as BJeLR viability -12, PrPC surface inh 38*, Sa ugtP lethal -10, RN4220 kill 3, PrPC confirm 25* and LD9 tox -7.
`Cc1nn(Cc2ccccc2)c2sc(C(=O)NCc3cccnc3)cc12` gave BJeLR viability -3, PrPC surface inh 24*, Sa ugtP lethal 2, RN4220 kill 3, PrPC confirm 14 and LD9 tox -1.
Screening COc1ccc(C=CC2=NC(=CN(C)C)C(=O)O2)cc1 returned Sa ugtP lethal -2 and RN4220 kill 5.
Clc1nssc1=Nc1ccc(Br)cc1 was read as BJeLR viability 7, PrPC surface inh 0, Sa ugtP lethal 12 and RN4220 kill 7.
For COc1ccc(OC)c(C=NNC(=O)C(=O)NCc2cccnc2)c1 the results were Sa ugtP lethal -5 and RN4220 kill 0.
COc1ccccc1N(CC(=O)NC1CC2CCC1C2)S(=O)(=O)c1ccc(C)cc1 (configuration not stated) was read as BJeLR viability -1, PrPC surface inh 55*, Sa ugtP lethal 3, RN4220 kill 5, PrPC confirm 10 and LD9 tox -5.
For CCOc1ccc(C(=O)NC2C(=O)N3C(C(=O)O)=C(COC(C)=O)CSC23)cc1OCC (configuration not stated) the results were PrPC surface inh -3, Sa ugtP lethal 24 and RN4220 kill 41.
`CCc1cccc(NC(=O)c2cc(S(=O)(=O)N(C)C)ccc2N2CCCC2)c1` gave BJeLR viability -9, PrPC surface inh 30*, Sa ugtP lethal 1, RN4220 kill 9, PrPC confirm 36* and LD9 tox -4.
Screening CC1CCN(C(=O)CSc2nnc(CSc3ncccn3)n2C)CC1 returned BJeLR viability 3, PrPC surface inh 25*, Sa ugtP lethal 2, RN4220 kill 1, PrPC confirm 7 and LD9 tox -2.
COc1cc(-n2c(=S)[nH]c3ccccc3c2=O)c(Cl)cc1Cl was read as BJeLR viability -3, PrPC surface inh 9, Sa ugtP lethal -58 and RN4220 kill -5.
`S=c1nc[nH]c2c1[nH]c1ccccc12` gave BJeLR viability -2, PrPC surface inh 135*, Sa ugtP lethal -11, RN4220 kill 6, PrPC confirm 142* and LD9 tox -1.
For Cc1ccc(OCc2nnc(SCC(=O)Nc3ccc4c(c3)OCO4)n2Cc2ccco2)cc1 the results were PrPC surface inh 23.
For O=[N+]([O-])c1ccc(N2CCN(CC3CCCCC3)CC2)cc1 the results were BJeLR viability -6, PrPC surface inh 51*, Sa ugtP lethal 6, RN4220 kill 5, PrPC confirm -6 and LD9 tox 5.
Screening Cc1nnc(NC(=O)CSc2nc(C(C)C)nc3ccccc23)s1 returned BJeLR viability 8, PrPC surface inh 29*, Sa ugtP lethal 0, RN4220 kill 2, PrPC confirm 78* and LD9 tox -4.
For Cc1ccc(C(=O)NC(=S)Nc2ccc(N3CCOCC3)cc2)cc1C the results were BJeLR viability 7, PrPC surface inh 14, Sa ugtP lethal 25 and RN4220 kill 1.
CCOc1ccc(/C(O)=C2/C(=O)C(=O)N(c3ccccn3)C2c2ccc(F)cc2)c(C)c1 (configuration not stated) was read as BJeLR viability 2, PrPC surface inh 29*, Sa ugtP lethal 12, RN4220 kill 5, PrPC confirm 63* and LD9 tox -6.
Screening COc1ccc(C=NNC(=O)C2C3CCCCC32)cc1OC (configuration not stated) returned Sa ugtP lethal 13 and RN4220 kill 6.
Screening CC(C)c1nc(SCC(=O)Nc2nc3c(s2)CCCC3)c2ccccc2n1 returned BJeLR viability 0, PrPC surface inh 60*, Sa ugtP lethal -16, RN4220 kill -3, PrPC confirm 75* and LD9 tox -1.
Screening Cc1ccc(S(=O)(=O)NCCCN2CCCC2)cc1 returned BJeLR viability 10, PrPC surface inh 55*, Sa ugtP lethal 16, RN4220 kill 4, PrPC confirm -1 and LD9 tox -10.
C#CCOCCOCCOCCNc1nc(N2CCN(C(=O)C(Cc3cc4ccccc4[nH]3)n3cc(C(N)Cc4ccc(O)cc4)nn3)CC2)nc(N2CCN(C(=O)C(C(C)CC)n3cc(C(N)CC(C)C)nn3)CC2)n1 (configuration not stated) was read as Sa ugtP lethal -2 and RN4220 kill -5.
`O=C(Nc1ccc(S(=O)(=O)N2CCCC2)cc1)c1ccccc1` gave BJeLR viability 5, PrPC surface inh -2, Sa ugtP lethal 1 and RN4220 kill 4.
Screening Cc1nn(C(C)C(=O)O)c(=O)c2c1sc1ccccc12 (configuration not stated) returned BJeLR viability 8, PrPC surface inh 45*, Sa ugtP lethal 4, RN4220 kill 1, PrPC confirm 60* and LD9 tox -9.
Clc1cccc(Nc2ncnc3ccc(Br)cc23)c1 was read as BJeLR viability -7, PrPC surface inh 63*, Sa ugtP lethal -16, RN4220 kill 10, PrPC confirm 76* and LD9 tox 2.

Screening data as filed in PubChem BioAssay.
